Laboratory results from ChEMBL document CHEMBL3988442, “University of Dundee, Small-Polar-MMV Screening Library” (2021).
Out of some 48,000 compounds screened, about 13,000 (27%) showed an effect of 50% or more. This is one part of the list.

system: Wolbachia pipientis; test: Anti-Wolbachia Cell-Based Screen; type: functional; set-up: scale not given: in the data most compounds retested in dose-response had high values; conditions: 5 µM

SMILES | Percent Effect [%]
C[C@@H]1CN(S(=O)(=O)c2ccc(F)cc2F)C[C@]1(C)O | 4.198
CCN1CCN(C)C2(CCN(C(=O)CC(F)(F)F)CC2)C1=O | 118.4
CN1Cc2ccccc2CC2(CCN(C(=O)[C@H]3CCCO3)CC2)C1=O | -50.23
O=C(Cc1ccsc1)N1CCCC(c2cc(C(F)F)n3ncnc3n2)C1 (configuration not stated) | 112.3
CN(C)C(=O)N1CCn2cc(CNC(=O)CC3CC3)nc2C1 | -12.44
CC(C)c1nc(C2CCCN2CC(=O)N2CCc3ccccc32)no1 (configuration not stated) | 8.047
COc1ccnc(NCc2ccccc2Cn2cccn2)n1 | 13.47
CCc1nccn1CC(=O)N1C[C@H]2CC[C@@H]1CN(c1ncccn1)C2 | 11.21
c1cc(-c2nnc([C@H]3CCN(C4CCOCC4)C3)o2)ccn1 | -3.579
CCN1CC2(CC1=O)CN(C(=O)c1ccco1)CCN(C(=O)N(C)C)C2 (configuration not stated) | -10.83
O=C(O)C(F)(F)F.O=C(c1cnccn1)N1C[C@@H]2CCN(c3cccnc3)C[C@@H]2C1 | -9.697
Cn1cccc1C(=O)NC[C@H]1C[C@@H]2CN(C(=O)c3ccco3)C[C@@H]2O1 | 102.1
O=C1OCCN1c1cccc(CNCc2cc(F)ccc2F)c1 | 6.854
COc1ncccc1CNCc1c(C)nn(C)c1N(C)C | 96.94
O=S(=O)(NCC(O)c1ccc(C(F)(F)F)cc1)C1CC1 (configuration not stated) | -5.07
Cn1cc2c(n1)C(COCC1CC1)CN(Cc1ccsc1)C2 (configuration not stated) | -15.61
Cc1ccc(N2CCC3(CN(Cc4ccncc4)CCC3(F)F)C2)nn1.O=C(O)C(F)(F)F.O=C(O)C(F)(F)F (configuration not stated) | 101.6
O=C(COC1CCCC1)N1CC[C@H]2OCC[C@@]2(COCC2CC2)C1 | 5.898
Cc1n[nH]c(C2CN(C(=O)c3ccc4c(c3)CCCC4)CCO2)n1 (configuration not stated) | -29.36
O=C(CCC1CCCC1)N1CCC(c2ncc3c(n2)CCNC3)CC1 | -4.401
CN(C)CCN1C[C@@H]2CN(c3ccccc3)C[C@@H]2C1=O.O=C(O)C(F)(F)F | 89.24
O=C(C1CCS(=O)(=O)C1)N1CCC(=Cc2cccc(F)c2)CC1 (configuration not stated) | 0.7274
CNC(=O)c1cnc(/C=C/c2cc(OC)cc(OC)c2)s1 | 5.835
CC(C)(C)c1nc(CN2CCCC2Cn2cccn2)no1 (configuration not stated) | 10.76
COc1cccc(Cl)c1C(C(=O)O)N(C)Cc1nnc(C)o1 (configuration not stated) | 7.233

SMILES | Percent Effect [%]
Cc1ccc(CC(=O)N2CCCn3nnc(Cn4cccn4)c3C2)cc1 | -8.474
COc1ccccc1-c1nc(C(=O)N(C)C)n2ccncc12 | 107.3
CC(=O)NCc1nccnc1C1CCN(C(=O)c2cc[nH]n2)CC1 | 109
CCN1CCC(CNC(=O)NCc2cc(-c3ccc(C)cc3)no2)C1 (configuration not stated) | 6.048
CC(=O)NC1(C(=O)N2CCCN(c3cccnn3)CC2)CCCCC1 | 1.939
Cc1cc(C)n(C2CN(C(=O)CN3C(=O)CSc4ccccc43)C2)n1 | 2.557
CN(CCc1ccccc1)c1cnn(C)c(=O)c1Br | 67.25
N#Cc1ccc(OC2CCN(C(=O)c3ccc4c(c3)OCO4)CC2)nc1 | -4.84
CCN(CC)Cc1nc2c(o1)CN(C(=O)c1ccc3[nH]ccc3c1)C2.O=CO | 2.766
N#Cc1ccccc1OCCN1CCn2c(nnc2C2CC2)C1 | -2.907
COCCCNc1c(-c2ccc(C)cc2)c(=O)c1=O | 103
CCCN1CCCn2nc(CNC(=O)CCc3scnc3C)cc2C1 | 1.883
CCN1CC2(CC1=O)CN(C(=O)NC(C)C)CCN(S(C)(=O)=O)C2 (configuration not stated) | 100.8
COc1ccccc1CC(=O)NS(=O)(=O)c1ccc(C#N)cc1 | 90.41
COc1cccc(-c2ncc(CN3CCOCC(O)C3)s2)c1 (configuration not stated) | -5.443
COC(=O)c1cc2c(=O)[nH]c(=O)n(CCc3ccccc3)c2nc1C | -9.313
CN(C)C(=O)[C@H]1C[C@@H]2CCN(C3CCOCC3)C[C@@H]2O1.O=C(O)C(F)(F)F | 90.19
COc1ccc(OCC(=O)NS(=O)(=O)c2cc(F)ccc2F)cc1 | 18.57
CN(Cc1cccnc1)C[C@H]1CC[C@@H](Cc2ccc3c(cnn3C)c2)O1 | -1.235
Cn1cnnc1C1CCCN(C(=O)NCCOc2ccccc2)C1 (configuration not stated) | 6.909
CC(=O)N(Cc1ncc(C)o1)C1CCN(Cc2ccccc2F)C1 (configuration not stated) | 139.2
Cc1nn(C)c(N(C)C)c1CNCc1cccc(CN(C)C)c1.Cl | 9.174
CN(C)C(=O)Cc1ccccc1NCc1cccc2cccnc12 | -12.16
Cc1cc(C)n(-c2cncc(NCCNC(=O)CC3CCCC3)n2)n1 | 5.332
CC(=O)N1CC[C@@H](N2CCN(C)CC2)[C@@H]1Cc1ccccc1 | -7.108

SMILES | Percent Effect [%]
CC(C(=O)N1CCc2ccccc2C1)n1cc(Br)cn1 (configuration not stated) | 4.145
COCc1ccc(C(=O)N2CCN(CC3CC3)[C@@H]3CS(=O)(=O)C[C@@H]32)o1 | -14.33
O=C(NCc1ccc(-n2cncn2)nc1)N(CC1CCOC1)C1CC1 (configuration not stated) | 4.835
FC(F)(F)c1ccc(-c2n[nH]c3c2CN(CC2CCOC2)CC3)cc1 (configuration not stated) | 2.824
FC(F)(F)c1cc(NCCCn2cccn2)nc(-c2cccnc2)n1 | 19.81
Cn1c2ncccc2c(=O)n1CC(=O)NCCC1=CCCCC1 | 106.1
O=C(NCc1cccc(N2CC=CC2)c1)NCC(F)(F)F | 2.139
CN(C)C1CCCN(Cc2cccc(Cn3cccn3)c2)CC1 (configuration not stated) | -12.17
Cn1cccc1C(=O)NCc1cnc2n1CCN(CC1CC1)C2.O=C(O)C(F)(F)F | -11
CCCN(C)C(=O)c1cc(S(=O)(=O)NCC)ccc1C | -9.376
CS(=O)(=O)NC[C@]12COC[C@H]1CN(CC1CCC1)C2.O=C(O)C(F)(F)F | 92.98
COc1ccc(C(=O)NCCCC2(C3OCCO3)CCOCC2)cc1 | 0.9631
CC(C)c1nnc(NC(=O)Cc2ccc(F)cc2)[nH]1 | -66.88
Cc1ccc2c(c1)OCCCC2NC1CCN(C)CC1 (configuration not stated) | 11.04
CCc1ccc(C(=O)Nc2cc(N3CCNC3=O)ccc2Cl)o1 | 2.04
Nc1nc(C2CCN(C(=O)c3cnco3)CC2)cs1 | 114.6
CN(Cc1cccs1)C(=O)c1ccc(=O)n(C)c1 | 1.128
Cn1cnnc1C1CCCN(C(=O)c2ccc3c(c2)OCCO3)C1 (configuration not stated) | -7.071
Cc1nc(CN(C)c2nccc(N(C)C)n2)cs1 | -6.579
CC(=O)N1CCCC1C(=O)N1CCC(=Cc2cccc(F)c2)CC1 (configuration not stated) | -11.75
Cc1cc(F)cc(S(=O)(=O)Nc2noc(C)n2)c1 | -6.165
N#Cc1cnc(NCc2ccc(C(=O)NC3CC3)cc2)c(Cl)c1 | -6.229
Cl.Cl.O=C(NCc1cncc2c1CCN(C1CCOCC1)C2)c1ccco1 | 116
CC(C)C(=O)N1CCC[C@]2(C(=O)N(C)C)CN(c3ccccn3)C[C@@H]2C1.O=C(O)C(F)(F)F | 109.6
Cn1nc(CNC(=O)NCc2ccc(Cl)cc2)c2c1CCOC2 | -8.693

SMILES | Percent Effect [%]
Cc1nc(CCCNC(=O)[C@H]2CNC[C@@H](C(=O)N3CCCC3)C2)sc1C | 84.73
CS(=O)(=O)N1CCC(NCC2(N3CCOCC3)CCCCC2)CC1 | -12.17
Cc1nc(C)n(CC(C)C(=O)N2CCC(CN3CCOCC3)CC2)n1 (configuration not stated) | -24.3
COc1ncc(C(=O)NCc2ccc(Br)cc2)cn1 | 4.726
CC1CCCCN1Cc1nc(C2CC2)no1 (configuration not stated) | 23.82
CCOC1CC2(CCN(Cc3cccn3C)CC2)C1.O=C(O)C(F)(F)F | 0.1287
NC(=O)NCCC(=O)N1CCC(c2cc(-c3ccccc3Cl)n[nH]2)CC1 | -13.9
CC(=O)N1CCc2ncn(C)c2C1C(=O)N1CCCC1.O=C(O)C(F)(F)F (configuration not stated) | -4.032
CN(Cc1ccc2c(c1)OCO2)C(=O)c1ccn(C)c(=O)c1 | 11.43
CCC(CNC(=O)c1nc(=O)[nH][nH]1)Oc1ccccc1C(F)(F)F (configuration not stated) | -3.223
Cc1ccc(CNC(=O)CCC(=O)NCCC(C)C)o1 | -4.384
COc1cncc(N2CCN(Cc3cccn3C)CC2)n1 | -11
Cc1ccoc1C(=O)N1CC[C@H]2O[C@@H](C)C[C@H]2C1 | -21.6
CC(NS(N)(=O)=O)c1ccc(OCc2ccc(F)cc2)cc1 (configuration not stated) | 111.6
COc1cccc(C2(NC(=O)CCNC(C)=O)CC2)c1 | -8.972
CN(C)S(=O)(=O)Nc1ccc(-n2nncc2C(F)(F)F)cc1 | -14.8
CCC1=NN2C(=N)/C(=C\c3cccn3-c3cccc(Cl)c3)C(=O)N=C2S1 | 116.1
N#Cc1cccc(S(=O)(=O)N(CC2CCC2)c2cn[nH]c2)c1 | -4.525
C[S+]([O-])c1nncn1CCc1ccccc1 (configuration not stated) | -4.603
Cc1nnc2n1CCN(CCOc1ccccc1)C2 | 2.68
COC(=O)C(C)(C)NC(=O)C1CC(=O)N(CC(F)(F)F)C1 (configuration not stated) | 83.67
CCN1CC(CN(C)c2cc(C)nc(N)n2)Oc2ccccc21 (configuration not stated) | 10.5
